The record followed here is the supplement of paper PMC6555819.

The subject of the test is RARb homodimer (NR concentration 270 nM). As to the kind of experiment: PBM binding z-score (relative to random genomic background probes); higher = stronger binding; sequences stand for … in GC…GCGATTGACAGCGTAGAATGAAGG
The method in brief: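 Ligand-free nuclear receptor dimers were applied to custom Agilent 4×180K protein-binding microarrays whose double-stranded probes carried direct-repeat seeds, single-nucleotide variants, half-site ablations and random human genomic background sequences in 34-nt variable regions. Incubation lasted 1 h. Binding z-scores were computed against the random background probes from regression-normalized fluorescence.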
As to TCATATAGGTAAAGGTGAAAGCCGAACGATATGA, the PBM binding z-score worked out at 1.16.
Regarding ATATGTAGGTTACAACCGGGTCATTCAGGCTATG, the PBM binding z-score worked out at 2.97.
For CCTAGTCGGTCAAGGTCACACACGCTATAGGTAC the value was 4.9.
For CCTACTGGGCCAAAGTCATTGATCAGTCAAAGCA the value was -0.0618.
In the case of CCTCGGAGGACAACAGGAGGTCAGAACTGCCAGA it was 3.33; in that of GCTCGGAGGTCAAGGTCAGAGCTTTGTCCGTAGA, 5.13; in that of ACTAGCAGGCCAAGGGTCACTCAGGATTAGTCCG, 3.78.
ATCGATAGGTCGTGAGGTGAGTATACAGAAAGGC: the PBM binding z-score came to 1.39.
In the case of CAAACTAGGTCAAAGGTCAAAGTCGAGCCAACCA it was 4.96; in that of CCAGACAGGTGAATGGTAACTCAGTCTGGTACGC, -0.113.
For TGAATGAGGTTATAAGATCATGGAACGTTGCAAA, the PBM binding z-score was 0.204.
Take TCTCGGAGGACACGAAGGTCAGAGCATTCCAGAG: the PBM binding z-score is 3.61.
In the case of GCTAGTTGGTCAGTAAAAGGACACACACCGGTCG it was 2.31; in that of TAGCCTAGGTCATCGGGCCAGTATAGTACGCATC, 3.22.
For CGAACTAGATCATTGACAGGACAGTGAATAGTAA the value was 0.278; for TCTATTAGTTGATGGGCAACCGACGAGTCCGTTT, -0.181.
In the case of CGAACTAGGTCATTGACAGGACAGTCAATAGTAA it was 2.6.
CGAACAAGGTCAAGGACAGTGAATCTCCGCACGC displayed a PBM binding z-score of 4.07.
For TCTCGGAGGACACGAAAGGTCAGAGCTCGACATC the value was 4.73; for TCTGCTAGGTCAACGATGGTCAGCTACTCTGCTA, 3.48.
For ATCTCTAGGTAAGACCCAGTTCAGTGAAGAACGC the value was 0.62; for GCTTGTAGATCAAAGTTAAGAAAGACTAAGCTAA, -0.8.
